Only some compounds are listed: those with a hit (about 0.9% of all), similar ones and a draw of the others.
SRC1 TRFRET art: TR-FRET detection interference compounds, primary screen, artefact control for PPARgamma SRC-1 recruitment agonists, biochemical, TR-FRET emission ratio. TR-FRET detection artefact counter-screen; active compounds read high. TR-FRET ratio at 8 µM. hit rate 0.34% among 99,000; in the data active = TR-FRET ratio above about 2300
PPARg SRC-1 ag: PPARgamma agonists recruiting SRC-1 coactivator, primary screen, biochemical | Peroxisome proliferator-activated receptor gamma (Homo sapiens), P37231 | activation, % at 8 µM | hit rate 0.41% among 200,000 | PPARgamma-SRC-1 coactivator recruitment biochemical assay; in the data active = activation above about 19%;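 also: 0% = DMSO and 100% = reference agonist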
Target sequence (P37231 whole entry, looked up): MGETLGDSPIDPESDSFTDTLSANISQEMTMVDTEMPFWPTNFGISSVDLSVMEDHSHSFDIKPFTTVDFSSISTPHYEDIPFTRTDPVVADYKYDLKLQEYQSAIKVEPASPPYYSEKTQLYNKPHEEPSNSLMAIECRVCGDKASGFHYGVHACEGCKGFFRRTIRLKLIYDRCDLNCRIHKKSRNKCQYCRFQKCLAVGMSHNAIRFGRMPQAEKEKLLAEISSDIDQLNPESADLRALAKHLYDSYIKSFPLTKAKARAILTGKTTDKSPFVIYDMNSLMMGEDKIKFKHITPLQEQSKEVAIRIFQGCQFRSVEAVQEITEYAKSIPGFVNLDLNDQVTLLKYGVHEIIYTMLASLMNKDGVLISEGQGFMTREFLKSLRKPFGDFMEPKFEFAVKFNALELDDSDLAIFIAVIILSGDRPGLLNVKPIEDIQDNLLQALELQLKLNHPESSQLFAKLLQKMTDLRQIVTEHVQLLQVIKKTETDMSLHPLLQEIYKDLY
PPARg SRC2 recr: agonists of PPARg-SRC-2 recruitment, primary screen, biochemical, HTS; activation, % at 8 µM; PPARgamma LBD-SRC-2 recruitment; AID 1032, 2008; Peroxisome proliferator-activated receptor gamma (Homo sapiens), P37231; hit rate 0.34% among 200,000;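 also: 0% = vehicle and 100% = reference agonist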
TR-FRET SRC-2 ct: TR-FRET signal artefacts, primary screen, artefact control for PPARgamma SRC-2 agonist project, biochemical; TR-FRET ratio at 8 µM; TR-FRET artefact counter-screen; active compounds read high; hit rate 0.4% among 200,000; AID 1049, 2008; in the data active = TR-FRET ratio above about 2000
PPARg SRC3 recr: PPARgamma agonists recruiting SRC-3 coactivator, primary screen, biochemical; Peroxisome proliferator-activated receptor gamma (Homo sapiens), P37231; biochemical PPARgamma/SRC-3 coactivator recruitment assay; activation, % at 8 µM; hit rate 0.26% among 200,000; AID 731, 2007; in the data active = activation above about 23%;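 also: 0% = DMSO and 100% = reference agonist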
SRC3 TRFRET art: TR-FRET detection interference compounds, artefact control for PPARgamma SRC-3 recruitment agonists, biochemical, TR-FRET ratio | TR-FRET artefact counter-screen, PPARgamma/SRC-3 format; active compounds read high | TR-FRET ratio at 8 µM | hit rate 0.39% among 99,000 | AID 1048, 2008; in the data active = TR-FRET ratio above about 2000
PPARg SRC2 conf: agonists of PPARgamma SRC-2 coactivator recruitment, confirmation, biochemical, HTS. shares compounds with PPARg SRC3 recr. biochemical SRC-2 recruitment by PPARgamma. activation, % at 8 µM. hit rate 52% among 790. AID 1297, 2008;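 also: 0% = vehicle alone and 100% = reference agonist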
PPARg SRC1 ag: PPARgamma agonists recruiting SRC-1 coactivator, confirmation, biochemical. shares compounds with PPARg SRC3 recr. PPARgamma–SRC-1 coactivator recruitment biochemical assay. activation, % at 8 µM. hit rate 43% among 790. AID 1300, 2008; in the data active = activation above about 20%;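 also: 0% = vehicle wells and 100% = reference agonist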
PPARg SRC3 conf: PPARgamma-driven SRC-3 coactivator recruitment agonists, confirmation, biochemical; biochemical PPARgamma-SRC-3 coactivator recruitment, agonist mode; hit rate 29% among 790; activation, % at 8 µM; shares compounds with PPARg SRC3 recr; in the data active = activation above about 24%;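 also: 0% = vehicle wells and 100% = reference agonist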
Active calls of the source: *. Rule as the data show it, unless noted: active = activation above about 22%; inactive = the rest.

`Cc1c2ccncc2c(C)c2c1[nH]c1ccccc12` gave SRC1 TRFRET art 2068, PPARg SRC-1 ag 27*, PPARg SRC2 recr 8, TR-FRET SRC-2 ct 1611, PPARg SRC3 recr 6 and SRC3 TRFRET art 1767.
For CCn1c(=O)cc(SCC(=O)N2CCC3(CC2)OCCO3)c2ccccc21 the results were PPARg SRC-1 ag 65*, PPARg SRC2 recr 61*, TR-FRET SRC-2 ct 2944*, PPARg SRC3 recr 102*, PPARg SRC2 conf 37*, PPARg SRC1 ag 25* and PPARg SRC3 conf 26*.
`C=CCn1c(O)c(C=Nc2ccc(N(CC)CC)cc2)c(=O)[nH]c1=O` gave PPARg SRC-1 ag 8, PPARg SRC2 recr 18, TR-FRET SRC-2 ct 1780, PPARg SRC3 recr 26*, PPARg SRC2 conf 9, PPARg SRC1 ag 10 and PPARg SRC3 conf 8.
COc1ccc(-c2cc(=NCCC(=O)O)c3cc(C)ccc3o2)cc1 was read as SRC1 TRFRET art 1700, PPARg SRC-1 ag -2, PPARg SRC2 recr -10, TR-FRET SRC-2 ct 1337, PPARg SRC3 recr -5 and SRC3 TRFRET art 1485.
CN(C)c1ccc(/C=C/c2cc[n+](C)c3ccccc23)cc1 was read as SRC1 TRFRET art 3265*, PPARg SRC-1 ag 83*, PPARg SRC2 recr 61*, TR-FRET SRC-2 ct 2947*, PPARg SRC3 recr 61*, SRC3 TRFRET art 2979*, PPARg SRC2 conf 65*, PPARg SRC1 ag 49* and PPARg SRC3 conf 43*.
For COc1ccccc1Cn1c(SCC#N)nc2cc(C(=O)N3CCC4(CC3)OCCO4)ccc2c1=O the results were SRC1 TRFRET art 1460, PPARg SRC-1 ag 3, PPARg SRC2 recr -3, TR-FRET SRC-2 ct 1716, PPARg SRC3 recr 0 and SRC3 TRFRET art 1581.
Screening c1ccc2c(c1)[nH]c1cnccc12 returned SRC1 TRFRET art 1918, PPARg SRC-1 ag 8, PPARg SRC2 recr 5, TR-FRET SRC-2 ct 1759, PPARg SRC3 recr 6 and SRC3 TRFRET art 1611.
Screening O=C1Nc2ccccc2/C1=C/c1cnc[nH]1 returned PPARg SRC-1 ag 12, PPARg SRC2 recr 17, TR-FRET SRC-2 ct 1808 and PPARg SRC3 recr 33*.
For CCCn1cc(C(=O)O)cn1 the results were SRC1 TRFRET art 1721, PPARg SRC-1 ag -3, PPARg SRC2 recr 0, TR-FRET SRC-2 ct 1409, PPARg SRC3 recr -1 and SRC3 TRFRET art 1731.
Screening COC(=O)c1ccccc1-n1c(C)nc2ccccc2c1=O returned PPARg SRC-1 ag -3, PPARg SRC2 recr -4, TR-FRET SRC-2 ct 1341 and PPARg SRC3 recr -14.
`COc1ccc(CN2CCCC(C(=O)c3sccc3C)C2)cc1O` (stereo not drawn) gave SRC1 TRFRET art 2093, PPARg SRC-1 ag 12, PPARg SRC2 recr 1, TR-FRET SRC-2 ct 1846, PPARg SRC3 recr 4 and SRC3 TRFRET art 1561.
Screening CCOc1ccc(Cc2c(O)[nH]c(=O)[nH]c2=O)cc1 returned PPARg SRC-1 ag 2, PPARg SRC2 recr 6, TR-FRET SRC-2 ct 1576 and PPARg SRC3 recr -7.

High-throughput results as filed in PubChem BioAssay.
